The record followed here is PubChem BioAssay AID588689 (Southern Research Specialized Biocontainment Screening …, 2011).

Usually inhibition stands for the change of the read-out against control, counted positive when it falls.

In this test the target is Genome polyprotein (Dengue virus type 2 (strain 16681-PDK53)) (UniProt P29991). Put plainly: Dengue-2 NS5 methyltransferase inhibitors, primary screen, biochemical, confirmation dose response (AID 588689). The conditions noted are these: Dengue-2 NS5 methyltransferase capping enzyme assay, at 25 µM, stronger effect = higher value.
Sequence of Genome polyprotein (Dengue virus type 2 (strain 16681-PDK53)) (P29991 whole entry, looked up): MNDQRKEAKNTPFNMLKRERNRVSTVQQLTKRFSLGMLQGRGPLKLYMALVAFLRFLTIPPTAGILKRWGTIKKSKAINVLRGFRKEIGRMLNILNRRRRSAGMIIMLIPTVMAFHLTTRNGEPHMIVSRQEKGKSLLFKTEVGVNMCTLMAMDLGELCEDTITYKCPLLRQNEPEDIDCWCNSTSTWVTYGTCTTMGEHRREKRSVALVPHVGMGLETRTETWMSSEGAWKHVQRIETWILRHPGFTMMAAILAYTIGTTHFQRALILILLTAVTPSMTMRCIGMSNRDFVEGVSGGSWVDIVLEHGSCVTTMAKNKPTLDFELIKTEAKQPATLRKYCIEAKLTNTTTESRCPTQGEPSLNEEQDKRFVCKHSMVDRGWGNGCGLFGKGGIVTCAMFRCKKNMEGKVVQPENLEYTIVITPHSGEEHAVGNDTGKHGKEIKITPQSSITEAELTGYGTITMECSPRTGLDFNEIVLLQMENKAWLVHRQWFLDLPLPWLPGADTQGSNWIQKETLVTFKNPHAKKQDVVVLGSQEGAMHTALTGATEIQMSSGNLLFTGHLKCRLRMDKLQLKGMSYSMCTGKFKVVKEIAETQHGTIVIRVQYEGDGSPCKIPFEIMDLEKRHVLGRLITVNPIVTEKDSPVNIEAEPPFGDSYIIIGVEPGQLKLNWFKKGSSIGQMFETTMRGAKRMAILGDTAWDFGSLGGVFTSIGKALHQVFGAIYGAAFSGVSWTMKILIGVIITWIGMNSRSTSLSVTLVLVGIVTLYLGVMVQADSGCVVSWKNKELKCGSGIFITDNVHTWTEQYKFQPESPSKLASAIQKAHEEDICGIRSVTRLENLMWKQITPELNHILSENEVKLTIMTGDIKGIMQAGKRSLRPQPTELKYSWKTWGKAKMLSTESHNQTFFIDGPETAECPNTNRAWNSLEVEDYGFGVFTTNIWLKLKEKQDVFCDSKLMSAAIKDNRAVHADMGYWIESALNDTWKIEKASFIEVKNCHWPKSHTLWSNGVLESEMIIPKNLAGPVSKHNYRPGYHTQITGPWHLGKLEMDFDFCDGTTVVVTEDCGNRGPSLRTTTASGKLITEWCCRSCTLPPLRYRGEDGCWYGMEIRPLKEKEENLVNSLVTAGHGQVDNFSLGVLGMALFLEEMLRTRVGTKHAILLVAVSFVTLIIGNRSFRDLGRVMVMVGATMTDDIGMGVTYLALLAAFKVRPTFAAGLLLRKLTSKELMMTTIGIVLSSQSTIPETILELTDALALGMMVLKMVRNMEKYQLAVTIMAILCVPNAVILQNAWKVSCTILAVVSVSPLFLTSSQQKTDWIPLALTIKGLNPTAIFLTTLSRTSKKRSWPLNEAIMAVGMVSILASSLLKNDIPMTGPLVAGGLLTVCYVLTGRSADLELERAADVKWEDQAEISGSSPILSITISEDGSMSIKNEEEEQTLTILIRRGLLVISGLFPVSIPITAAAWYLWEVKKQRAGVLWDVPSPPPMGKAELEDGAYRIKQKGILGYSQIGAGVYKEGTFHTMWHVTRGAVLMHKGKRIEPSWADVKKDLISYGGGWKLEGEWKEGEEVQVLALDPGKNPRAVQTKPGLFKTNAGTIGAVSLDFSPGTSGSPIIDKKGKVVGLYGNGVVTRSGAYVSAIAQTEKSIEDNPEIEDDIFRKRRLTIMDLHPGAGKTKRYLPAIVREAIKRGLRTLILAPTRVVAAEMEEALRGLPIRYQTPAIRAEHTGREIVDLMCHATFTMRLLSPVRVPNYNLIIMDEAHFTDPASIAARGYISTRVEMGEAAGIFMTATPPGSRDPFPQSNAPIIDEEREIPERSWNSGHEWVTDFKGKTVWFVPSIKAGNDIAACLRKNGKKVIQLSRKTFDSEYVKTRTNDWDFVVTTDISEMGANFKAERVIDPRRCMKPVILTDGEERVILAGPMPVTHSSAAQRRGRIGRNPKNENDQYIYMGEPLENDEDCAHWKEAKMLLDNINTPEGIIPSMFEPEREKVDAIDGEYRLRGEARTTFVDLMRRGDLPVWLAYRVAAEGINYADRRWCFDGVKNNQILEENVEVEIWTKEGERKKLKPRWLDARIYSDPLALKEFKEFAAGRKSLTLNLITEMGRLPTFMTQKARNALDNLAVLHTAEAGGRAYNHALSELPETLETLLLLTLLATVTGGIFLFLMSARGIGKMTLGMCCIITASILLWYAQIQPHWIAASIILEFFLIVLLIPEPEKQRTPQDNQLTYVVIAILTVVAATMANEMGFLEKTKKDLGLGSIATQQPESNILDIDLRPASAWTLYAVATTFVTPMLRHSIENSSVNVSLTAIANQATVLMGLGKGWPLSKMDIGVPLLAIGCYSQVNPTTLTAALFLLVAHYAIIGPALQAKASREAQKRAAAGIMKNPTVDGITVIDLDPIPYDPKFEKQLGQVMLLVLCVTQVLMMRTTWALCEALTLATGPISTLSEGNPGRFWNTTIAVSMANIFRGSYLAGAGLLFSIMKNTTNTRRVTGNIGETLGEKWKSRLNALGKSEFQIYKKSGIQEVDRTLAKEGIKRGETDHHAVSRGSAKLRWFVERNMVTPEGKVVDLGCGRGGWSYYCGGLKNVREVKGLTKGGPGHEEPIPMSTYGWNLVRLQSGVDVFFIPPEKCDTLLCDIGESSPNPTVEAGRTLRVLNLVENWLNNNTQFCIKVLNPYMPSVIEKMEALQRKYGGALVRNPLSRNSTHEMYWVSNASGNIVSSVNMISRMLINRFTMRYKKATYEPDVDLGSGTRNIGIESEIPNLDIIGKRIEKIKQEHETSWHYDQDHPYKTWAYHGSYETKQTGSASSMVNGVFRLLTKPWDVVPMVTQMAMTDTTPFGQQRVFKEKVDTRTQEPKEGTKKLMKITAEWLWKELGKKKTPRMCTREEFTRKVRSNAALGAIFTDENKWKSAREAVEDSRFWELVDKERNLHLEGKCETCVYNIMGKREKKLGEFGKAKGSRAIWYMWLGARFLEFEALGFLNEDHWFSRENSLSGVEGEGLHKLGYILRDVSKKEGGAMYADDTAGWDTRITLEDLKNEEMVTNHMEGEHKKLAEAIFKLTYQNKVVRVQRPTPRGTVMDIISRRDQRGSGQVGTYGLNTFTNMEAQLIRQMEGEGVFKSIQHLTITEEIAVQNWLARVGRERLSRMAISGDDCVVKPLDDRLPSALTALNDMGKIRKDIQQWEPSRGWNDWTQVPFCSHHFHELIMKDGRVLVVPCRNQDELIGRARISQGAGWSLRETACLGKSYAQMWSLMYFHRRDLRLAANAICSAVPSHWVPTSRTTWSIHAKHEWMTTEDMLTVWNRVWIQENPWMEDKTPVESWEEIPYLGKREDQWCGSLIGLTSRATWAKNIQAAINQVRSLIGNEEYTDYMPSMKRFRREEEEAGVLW
[1] abbreviates: measured here: pilot screen replicate inhibition.

Screen size: about 340,000 compounds; about 1,000 (0.29%) were called active. Rule as the data show it: inconclusive = inhibition above about 29% without an active follow-up result; inactive = below that. The list is a sample of the results. Entries with a potency or affinity are not part of this list.

As to `COc1ccc(N2CCN(C(=O)CC3NC4CCCCC4NC3=O)CC2)cc1` (centres undefined), the inhibition is 4.8% (inactive). Besides, the inhibition under setting [1] was -0.61%.
Regarding `CCC(Oc1ccccc1)C(=O)N1CCN(S(=O)(=O)c2ccccc2)CC1` (centres undefined), the inhibition was -3.63% (inactive).
Same read-out and setting: the result for `Cc1cccc(C)c1N(CC(=O)NCc1ccco1)C(=O)CNS(=O)(=O)c1ccc(F)cc1` reads -7.48% (inactive); that for `CC1(C)C(=O)C2(CCCCC2)C(=O)OC1c1ccc(O)cc1` (centres undefined), 5.67% (inactive).
Still for that read-out and setting: the result for `O=S(=O)(c1ccc(Br)cc1Cl)N1CCN(CCO)CC1` reads 0.74% (inactive); that for `O=[N+]([O-])c1ccc(N2CCN(CCOCCO)CC2)c([N+](=O)[O-])c1`, -3.06% (inactive).
Turning to `Cc1cc(=O)oc2c(CN3CCN(CCO)CC3)c(O)ccc12`, the inhibition was -1.72% (inactive).
On the same count and under the same terms, in the case of `OCCOCCN1CCN(C(=S)Nc2ccccc2)CC1` it was -12.4% (inactive); in that of `Cc1noc(C)c1C(=O)OCC(=O)N1CCc2ccccc21`, -4.42% (inactive); in that of `CN(C(=O)c1ccc(NC(=O)Cc2ccc(NC(=O)C3CCCN(C(=O)C4CCC4)C3)cc2)cc1)C1CC1` (centres undefined), -5.79% (inactive).
Same read-out and setting: in the case of `Cc1ccc(NC(=O)CSc2nncs2)cc1Cl` it was -5.19% (inactive).
For `O=C(c1ccc(F)cc1F)N1CCCc2ccccc21`, the inhibition was -15% (inactive).
For `Cc1noc(NS(=O)(=O)c2ccc(NC(=O)c3cc(F)c(F)c(F)c3F)cc2)c1C`, the inhibition was 8.65% (inactive).
On the same count and under the same terms, the result for `Cc1ccccc1C(=O)Nc1ccc(S(=O)(=O)Nc2onc(C)c2C)cc1` reads -6.85% (inactive).
For the compound `Cc1noc(NS(=O)(=O)c2ccc(NC(=O)c3cccc(S(=O)(=O)Nc4ccccc4F)c3)cc2)c1C`, the inhibition was -5.34% (inactive).
Consider `Cc1noc(NS(=O)(=O)c2ccc(NC(=O)c3ccc(F)cc3)cc2)c1C`, for which the inhibition is 11.3% (inactive).
For `CC(=O)C1=C(O)C(=O)N(Cc2ccccc2)C1c1ccc(N(C)C)cc1` (centres undefined), the inhibition was -5.27% (inactive). The inhibition under setting [1] is -5.49%.
With `CC(C1CC1)N(Cc1ccccc1)C(=O)NC(=O)c1cccc(F)c1` (centres undefined), the inhibition was -0.76% (inactive).
Still for that read-out and setting: in the case of `O=C(CN1C(=O)C2CC=CCC2C1=O)Nc1cc(C(F)(F)F)ccc1N1CCCC1` (centres undefined) it was 4.32% (inactive); in that of `CC1(C)CC[C@]2(C(=O)O[C@@H]3O[C@H](CO)[C@@H](O)[C@H](O)[C@H]3O)CC[C@]3(C)C(=CCC4[C@@]5(C)CC[C@H](O[C@@H]6O[C@H](C(=O)O)[C@@H](O[C@H]7OC[C@@H](O)[C@@H](O)[C@@H]7O)[C@H](O)[C@H]6O)C(C)(C)C5CC[C@]43C)[C@@H]2C1` (some centres undefined), -9.97% (inactive).
In the case of `CC1(C)CC[C@]2(C(=O)O[C@@H]3OC(CO)[C@@H](O)[C@H](O)[C@H]3O)CC[C@]3(C)C(=CCC4[C@@]5(C)CC[C@H](O[C@@H]6OC(C(=O)O)[C@@H](O)[C@H](O)[C@H]6O)C(C)(C)C5CC[C@]43C)[C@@H]2C1` (some centres undefined), the inhibition is 20.2% (inactive). The inhibition under setting [1] is 2.42%.
For the compound `COCCCN(Cc1ccco1)C(=O)CSc1nc2ncccc2[nH]1`, the inhibition was -4.52% (inactive).
For `Cc1oc(-c2ccccc2Cl)nc1CS(=O)CC(=O)NCCCN1CC(C)CC(C)C1` (centres undefined), the inhibition was 2.33% (inactive).
Same read-out and setting: in the case of `COc1cccc(/C=C2\Oc3cc(OCC(=O)N4CCC[C@H]4C(=O)O)ccc3C2=O)c1` it was 2.17% (inactive); in that of `COc1ccc(/C=C2\Oc3cc(OCC(=O)N4CC(O)C[C@H]4C(=O)O)ccc3C2=O)cc1OC` (some centres undefined), -10.1% (inactive).
On the same count and under the same terms, the result for `CC(=O)CCS(=O)(=O)c1ccc(Oc2ccc(S(=O)(=O)CCC(C)=O)cc2)cc1` reads 3.83% (inactive); that for `Cc1cccc(S(=O)(=O)Nc2nc3ccccc3nc2Nc2cccc(C(=O)O)c2)c1`, 27.7% (inactive); that for `O=C(O)c1ccc(Nc2nc3ccccc3nc2NS(=O)(=O)c2cccs2)cc1`, 19.7% (inactive).
For the compound `COc1cccc(Nc2nc3ccccc3nc2NS(=O)(=O)c2cccs2)c1`, the inhibition is 16.4% (inactive). For the same compound, the inhibition under setting [1] worked out at 3.81%.
`O=C(O)c1cccc(Nc2nc3ccccc3nc2NS(=O)(=O)c2ccccc2)c1`: the inhibition was 19.8% (inactive).
On the same count and under the same terms, in the case of `CC(=O)Nc1ccc(S(=O)(=O)Nc2nc3ccccc3nc2Nc2ccccc2)cc1` it was -18.8% (inactive).
Same read-out and setting: the result for `O=C(O)c1cccc(Nc2nc3ccccc3nc2NS(=O)(=O)c2ccc(F)cc2)c1` reads 8.81% (inactive); that for `CCc1ccc(/C=C2\SC(=S)N(CCCC(=O)N(CCO)c3ccccc3)C2=O)cc1`, 2.75% (inactive).
For `Cc1ccc(-c2nc3ccccc3[nH]2)cc1NC(=O)c1sc2cc(Cl)ccc2c1Cl`, the inhibition is -3.63% (inactive).
On the same count and under the same terms, in the case of `CCC(C)C(NC(=O)c1ccccc1NC(=O)c1ccccc1)C(=O)O` (centres undefined) it was -1.16% (inactive); in that of `O=C(NNC(=O)c1ccccc1-n1cccc1)c1cccc(Cl)c1`, -3.46% (inactive).
Still for that read-out and setting: the result for `CCCC(C)NNC(=O)c1cc2ccccc2[nH]1` (centres undefined) reads 0% (inactive).
With `COc1ccc(Cl)cc1Nc1nc(-c2sc(NC(=O)C(C)(C)C)nc2C)cs1`, the inhibition is -12% (inactive).
The same measure, in the same setting: in the case of `Cc1ccc(-c2cccc(C3CC=CC4C3C(=O)N(Cc3ccccc3)C4c3cc(C)ccc3F)c2)cc1` (centres undefined) it was -5.46% (inactive); in that of `COc1cc(S(=O)(=O)Nc2cccc(C)c2)ccc1NC(=O)c1ccncc1`, -1.47% (inactive); in that of `N#CC1=C(N)C2=CCCC[C@H]2[C@H](c2cccc(F)c2)C1(C#N)C#N`, -4.34% (inactive).
Still for that read-out and setting: the result for `O=C(O)c1ccccc1NS(=O)(=O)c1ccc(NN=Cc2ccccc2F)c([N+](=O)[O-])c1` reads 9.54% (inactive); that for `COc1ccc(C=NNc2ccc(S(=O)(=O)Nc3ccccc3C(=O)O)cc2[N+](=O)[O-])c(OC)c1`, 17% (inactive); that for `CC(=O)Nc1ccc(C=NNc2ccc(S(=O)(=O)Nc3ccccc3C(=O)O)cc2[N+](=O)[O-])cc1`, 12.4% (inactive).
Regarding `COc1cc(C=NNc2ccc(S(=O)(=O)Nc3ccccc3C(=O)O)cc2[N+](=O)[O-])ccc1O`, the inhibition is 17.4% (inactive).
With `CCOc1ccc(OCC)c(S(=O)(=O)n2cnc(C)c2)c1`, the inhibition is 4.27% (inactive).
`CC(C)N1CCc2c(sc(NC(=O)c3ccco3)c2C(N)=O)C1`: the inhibition was -17.8% (inactive).
The same measure, in the same setting: in the case of `O=C(NN=C1CCN(Cc2ccccc2)CC1)c1ccccc1` it was -11% (inactive).
As to `CSc1nc(N)nc2c1ncn2CC(=O)NCCCc1ccccc1`, the inhibition was -9.58% (inactive). Further, the inhibition under setting [1] is -1.21%.
As for `Cc1cc(O)c(C(C)C)cc1N=Cc1ccccc1O`, the inhibition is 73.5% (inactive).
`Cc1cc(O)c(C(C)C)cc1N=Cc1cc([N+](=O)[O-])ccc1O`: the inhibition is 73.1% (inactive).
The same measure, in the same setting: in the case of `CN(C(=O)c1cc(C(=O)N(C)c2ccccc2)cc([N+](=O)[O-])c1)c1ccccc1` it was -8.48% (inactive); in that of `Cc1ccc(C(=O)c2coc3cc([N+](=O)[O-])c(O)c([N+](=O)[O-])c23)cc1`, 8.29% (inactive).
With `Cc1oc2ccc(O)cc2c1C(=O)c1ccc([N+](=O)[O-])cc1`, the inhibition is -2.6% (inactive).
Take `Cc1oc2ccc(O)cc2c1C(=O)c1ccc(Br)cc1`: the inhibition is 1.53% (inactive).
For the compound `COc1ccc(OC)c(C(=O)c2c(C)oc3cc([N+](=O)[O-])c(O)c([N+](=O)[O-])c23)c1`, the inhibition is 25.1% (inactive).
On the same count and under the same terms, in the case of `CCc1ccc(NC(=O)Cn2ncc3c4ccccc4n(C)c3c2=O)cc1` it was -6.09% (inactive).
Still for that read-out and setting: in the case of `CCCOc1ccc(C(=O)CCC(=O)Nc2ccc(N3CCN(C)CC3)cc2)cc1` it was -15.3% (inactive).
In the case of `CCOC(=O)c1c(NC(=O)/C=C\C(=O)O)sc(C)c1-c1ccccc1`, the inhibition was -5.1% (inactive).
On the same count and under the same terms, in the case of `COC(=O)c1c(NC(=O)/C=C/C(=O)O)sc(Cc2ccccc2)c1C` it was 8.38% (inactive).
For `CCOC(=O)c1c(C)nn(-c2ccc(NC(=O)/C=C/C(=O)O)cc2)c1C`, the inhibition is -3.06% (inactive).
As for `COC(=O)c1c(NC(=O)/C=C/C(=O)O)sc(C)c1-c1ccc(C)c(C)c1`, the inhibition is 18.9% (inactive).
Same read-out and setting: the result for `COC(=O)c1c(NC(=O)/C=C/C(=O)O)sc(C)c1-c1ccc(C)cc1` reads -1.47% (inactive).
On the same count and under the same terms, in the case of `CCc1c(C)sc(NC(=O)/C=C/C(=O)O)c1C(N)=O` it was -7.73% (inactive); in that of `Cc1sc(NC(=O)/C=C/C(=O)O)c(C(N)=O)c1-c1ccc(C(C)(C)C)cc1`, 15.2% (inactive).
The same measure, in the same setting: the result for `CCOC(=O)c1c(NC(=O)/C=C/C(=O)O)sc(C)c1-c1ccc(F)cc1` reads 23.7% (inactive).
Take `NC(=O)C1(N2CCCCC2)CCN(C2CC(=O)N(Cc3cccs3)C2=O)CC1` (centres undefined): the inhibition was -7.74% (inactive).
Consider `O=C(N/N=C/c1ccccc1O)C(=O)Nc1ccccn1`, for which the inhibition was -0.76% (inactive).
Turning to `CCCn1c(SCc2cc(=O)[nH]c3ccccc23)nc2c1c(=O)n(C)c(=O)n2C`, the inhibition was -2.04% (inactive). In addition, the inhibition under setting [1] was -0.155%.
In the case of `Cc1ccccc1Cn1c(CN2CCN(C(=O)c3ccco3)CC2)nc2c1c(=O)n(C)c(=O)n2C`, the inhibition was -5.56% (inactive).
For `CCc1ccc(NS(=O)(=O)c2ccc3oc(=O)ccc3c2)cc1`, the inhibition is 1.32% (inactive). Besides, the inhibition under setting [1] was determined as 1.83%.
Take `O=C(NCc1ccccc1)c1cccc(S(=O)(=O)NCc2ccccc2)c1`: the inhibition was -6.73% (inactive).
In the case of `O=C(Nc1ccc(C(F)(F)F)cc1)C1CCCCN1S(=O)(=O)c1ccccc1` (centres undefined), the inhibition is -9.59% (inactive).
The same measure, in the same setting: the result for `COc1ccc(-n2nc(C(=O)NCC(=O)N(C)Cc3ccccc3)c3ccccc3c2=O)cc1` reads -2.44% (inactive).
The same measure, in the same setting: in the case of `CCc1ccccc1N1C(=O)c2cccc3c(N4CCOCC4)c([N+](=O)[O-])cc(c23)C1=O` it was -4.86% (inactive); in that of `Cc1ccccc1N1C(=O)C(Cl)=C(N2CCCCCC2)C1=O`, -0.78% (inactive); in that of `O=C1C(Cl)=C(N2CCCCCC2)C(=O)N1c1ccccc1Cl`, 8.59% (inactive).
On the same count and under the same terms, in the case of `O=C1C(Cl)=C(N2CCCCC2)C(=O)N1c1ccccc1Cl` it was 16.1% (inactive).
In the case of `Cc1ccccc1N1C(=O)C(Cl)=C(N2CCN(c3ccccc3)CC2)C1=O`, the inhibition was -3.27% (inactive).
Same read-out and setting: in the case of `CC1=CC(C)(C)C(C(=O)O)C(C(=O)O)C1` (centres undefined) it was -2.42% (inactive); in that of `CCOC(=O)/C(C#N)=C1/C=C(C)c2ccccc2N1`, -9.35% (inactive); in that of `O=C(O)COc1ccc2c(c1)O/C(=C\c1cccs1)C2=O`, -8.5% (inactive).
